12-LOX inh: blocks human arachidonate 12S-lipoxygenase; AID 1671190; actives 1.1% (n = 580,000); P18054; Potency, µM (titrated, usually from 108 µM), for the others: at the highest dose activity change, negative = inhibition, hits mostly inhibitors; purified 12hLO, xylenol orange hydroperoxide absorbance
Target sequence (P18054 whole entry, looked up): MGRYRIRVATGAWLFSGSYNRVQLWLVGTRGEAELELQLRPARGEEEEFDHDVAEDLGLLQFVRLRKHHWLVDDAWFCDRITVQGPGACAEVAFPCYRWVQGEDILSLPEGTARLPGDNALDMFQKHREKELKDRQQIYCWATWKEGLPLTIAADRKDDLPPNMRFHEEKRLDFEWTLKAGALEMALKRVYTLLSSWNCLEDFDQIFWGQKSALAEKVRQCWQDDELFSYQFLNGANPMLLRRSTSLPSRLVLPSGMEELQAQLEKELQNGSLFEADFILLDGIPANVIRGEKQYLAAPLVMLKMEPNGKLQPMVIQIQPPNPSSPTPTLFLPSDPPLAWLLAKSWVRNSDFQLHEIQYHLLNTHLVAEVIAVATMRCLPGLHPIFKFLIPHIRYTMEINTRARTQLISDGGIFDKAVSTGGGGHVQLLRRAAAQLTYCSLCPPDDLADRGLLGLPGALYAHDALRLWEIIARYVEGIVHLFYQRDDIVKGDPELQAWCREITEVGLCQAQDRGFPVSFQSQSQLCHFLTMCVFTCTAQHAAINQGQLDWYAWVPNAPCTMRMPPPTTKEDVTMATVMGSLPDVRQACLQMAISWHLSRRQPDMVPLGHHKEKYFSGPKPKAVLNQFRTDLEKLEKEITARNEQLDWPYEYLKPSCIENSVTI
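Purified human 12hLO at 150 nM in 25 mM Hepes, 0.01% Triton X-100, pH 7.0, preincubated 15 min at room temperature with compound. Reaction started with 40 uM arachidonic acid, 30 min at room temperature. Hydroperoxide measured by Fe-xylenol orange, 573/405 nm absorbance ratio.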
DT40 TDP1 no CPT: qHTS for Inhibitors of human tyrosyl-DNA phosphodiesterase 1 (TDP1): qHTS in cells in absence of CPT. Potency, µM (top dose mostly 46.2 µM), for inactives: at the highest dose activity change, negative = growth inhibition, most hits filed as inhibitors. AID 686978, 2013. DT40 Tdp1-/- hTDP1 cells, no CPT, ATP luminescence, 48 h. actives 15% (n = 420,000); note: nearly all actives have a fitted effect of over 55% in size
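Camptothecin absent (DMSO only). Human TDP1-complemented DT40 knockout cells, 400 cells/well, 37 °C for minimum 48 hr; ATP measured via CellTiter-Glo, 30 min dark incubation, luminescence.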
Gal4-VP16 FLuc: Gal4-VP16 reporter inhibition counter-screen | Drosophila S2 Gal4-VP16 UAS-luciferase, luminescence, 20 h | Potency, µM (series often up to 53.6 µM), without a hit: at the top dose activity, negative = inhibition, hits mostly inhibitors | actives 3.5% (n = 310,000);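 note: Gal4-VP16 expression switched on by copper sulfate through the metallothionein promoter; nearly all actives have a fitted effect of over 50% in size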
ELG1 repair inh: ELG1-dependent DNA repair inhibition; actives 2.3% (n = 330,000); Potency, µM (series often up to 46.1 µM), for the others: top-dose activity change, negative = inhibition, usual class: inhibitors; HEK293T ELG1-luciferase reporter, luminescence, 16 h; DNA damage induced by 5-fluorouridine; note: nearly all actives have a fitted effect of over 55% in size
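Step one: seed 2,000 cells per well. Step two: pin-transfer compound or DMSO alongside 5-fluorouridine. Step three: incubate 16 hr, 37 °C, 5% CO2. Step four: add ONE-Glo, wait 30 min, read luminescence.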
RORgamma inh: ROR gamma (mouse) transcription inhibition; Drosophila S2 Gal4-RORgamma UAS-luciferase reporter, 20 h; P51450; actives 5.4% (n = 310,000); Potency, µM (doses to about 53.6 µM), for inactives: at the highest dose activity change, negative = inhibition, most hits filed as inhibitors; note: nearly all actives have a fitted effect of over 60% in size
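ROR gamma transcriptional activity was tracked as Gal4-UAS luciferase output in stably transfected Drosophila Schneider cells, with compound added 1 hr before 700 uM copper sulfate induction and a 20 hr ambient-temperature incubation.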
TDP1 cell CPT: DT40-hTDP1 cell growth loss with CPT. chicken DT40 Tdp1-/-;hTDP1 cells + 20 nM CPT, ATP luminescence, 48 h. Potency, µM (doses to about 46.2 µM), inactives show at the highest dose activity change, negative = growth inhibition, usual class: inhibitors. actives 12% (n = 420,000). AID 686979; note: nearly all actives have a fitted effect of over 55% in size
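Cell growth measured by CellTiter-Glo luminescence after a minimum 48 h, 37 C compound exposure with 20 nM CPT in Tdp1-knockout DT40 cells stably expressing hTDP1, seeded 400/well; qHTS titration format.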
The depositor's hits bear a star; [ ] = remark or other dose. Shown are actives, neighbours in structure and some others; about 15% of the full set was active somewhere. Calls come from the whole dose curve; as a rule, active = well fitted curve in the direction sought with a large enough effect; inconclusive = small, poorly fitted or top-dose-only effect, or another doubt; inactive = no such curve, though single readings can be large; an effect the other way counts as inactive or inconclusive. % is set by controls: 0 for no effect and ±100 for the full control effect; potency is the fitted concentration of half-maximal effect.

Screening CCn1nccc1C(=O)N1CCC2(CC1)CC(N1CCN(c3ccccn3)CC1)CCO2 (centres undefined) returned 12-LOX inh 45%.
`Cc1ccc2[nH]nc(C(=O)N3CCCC(N(C)CCc4ccccc4)C3)c2c1` (centres undefined) gave 12-LOX inh 32%.
For COc1ccc(NC(=O)N2C[C@@H]3C[C@H](C2)c2ccc(NS(=O)(=O)c4ccc(OC)cc4)c(=O)n2C3)cc1 the results were 12-LOX inh -21%.
`COc1cc(Cl)ccc1OCc1nnc(C(=O)N2CCC[C@@H]2c2cccc(F)c2)n1-c1ccccc1` gave 12-LOX inh 6%.
`COc1ccc([C@H]2CC(=O)C=C(c3ccc(F)cc3OCc3ccccc3)C2)cc1OC` gave 12-LOX inh -10%, DT40 TDP1 no CPT 21µM*, ELG1 repair inh inconclusive and TDP1 cell CPT inconclusive.
Screening Cc1ccc(C2Cn3nnc(C(=O)N4CCC(C(=O)NCc5ccccc5F)CC4)c3CO2)cc1 (centres undefined) returned 12-LOX inh 28%.
`CCOc1cc(NC(=S)NCCCOC)c(OCC)cc1NC(=O)c1cccs1` gave 12-LOX inh -17%, DT40 TDP1 no CPT -9%, Gal4-VP16 FLuc inconclusive, ELG1 repair inh -9%, RORgamma inh 14µM* and TDP1 cell CPT -18%.
Screening NC(=O)NN=C1CC2CC1C1C=CCC21 (centres undefined) returned 12-LOX inh -1%, DT40 TDP1 no CPT -26% and TDP1 cell CPT -2%.
Screening C[C@H](CO)N1C[C@H](C)[C@@H](CN(C)Cc2ccncc2)Oc2c(NC(=O)CCCCCC(=O)Nc3ccccc3N)cccc2C1=O returned 12-LOX inh -9%, DT40 TDP1 no CPT 23µM*, ELG1 repair inh 1% and TDP1 cell CPT inconclusive.
`Cc1cc(SCC(=O)c2cc3ccccc3o2)nc2ccccc12` gave 12-LOX inh 1%, DT40 TDP1 no CPT -24%, Gal4-VP16 FLuc inconclusive, ELG1 repair inh 5%, RORgamma inh 11µM* and TDP1 cell CPT -17%.
CCOC(=O)c1c(S(=O)(=O)Nc2cc(Cl)ccc2OC)c(C)n(C)c1C was read as 12-LOX inh 17%.
`CN(Cc1ccc(F)cc1F)S(=O)(=O)c1cccc2nsnc12` gave 12-LOX inh 2%.
COc1ccc(CNC(=O)N2CCC(Cc3ncc(C)n3C(C)C)C2)cc1 (centres undefined) was read as 12-LOX inh 11%.
Screening CNC(=O)N1CCC(C2CCN(Cc3cccc(OC)c3OC)C2)CC1 (centres undefined) returned 12-LOX inh 64%.
CNC(=O)[C@@H](c1ccc(Cl)cc1)N1CCC[C@H]1C(=O)NCCN1CCCC1 was read as 12-LOX inh 0%.
`Cc1ccccc1C(=O)NN=C(C1CC1)C1CC1` gave 12-LOX inh 23%.
`Cc1ccc(N2N=C(c3ccc(F)cc3)CC2c2ccco2)cc1` (centres undefined) gave 12-LOX inh 25µM*, DT40 TDP1 no CPT inconclusive, Gal4-VP16 FLuc inconclusive, ELG1 repair inh 15%, RORgamma inh inconclusive and TDP1 cell CPT 18µM*.
Screening COC1CCN(CC2CCCCCN2)CC1 (centres undefined) returned 12-LOX inh 50%.
Screening O=C1NCCCCCCN(C(=O)CN2CCCCCC2)[C@H]2C[C@H](c3nc(-c4cccnc4)no3)C[C@@H]12 returned 12-LOX inh 98%.
For CCc1cccc(NC(=O)Nc2ccc3c(c2)N(C)C(=O)c2ccccc2S3)c1 the results were 12-LOX inh inconclusive, DT40 TDP1 no CPT 23µM* and TDP1 cell CPT inconclusive.
Screening Cc1nn(-c2ccc(Cl)cc2)c(=O)c2ccccc12 returned 12-LOX inh inconclusive, DT40 TDP1 no CPT inconclusive, Gal4-VP16 FLuc 13%[10 µM], ELG1 repair inh inconclusive, RORgamma inh 7% and TDP1 cell CPT -16%.
`Cn1cc(/C(Cc2ccccc2)=N\O)c2ccccc21` gave 12-LOX inh 50%, DT40 TDP1 no CPT 16µM*, Gal4-VP16 FLuc 7%, ELG1 repair inh -13%, RORgamma inh 9% and TDP1 cell CPT 23µM*.
`Oc1c(C(Nc2ccccn2)c2cccnc2)cc(Cl)c2cccnc12` (centres undefined) gave 12-LOX inh inconclusive, DT40 TDP1 no CPT 5.2µM*, Gal4-VP16 FLuc 4.5µM*, ELG1 repair inh -12%, RORgamma inh 4µM* and TDP1 cell CPT 4.6µM*.
`Cc1c(Cl)cccc1NC(=O)NCCOCCn1c(=O)oc2ccccc21` gave 12-LOX inh -9%, DT40 TDP1 no CPT 7.3µM* and TDP1 cell CPT 8.2µM*.
Screening Cc1ccc(NC(=O)C2CCN(c3ncnc4c3nc3n4CCCCC3)CC2)nc1 returned 12-LOX inh 3%, DT40 TDP1 no CPT 21µM*, Gal4-VP16 FLuc inconclusive, ELG1 repair inh inconclusive, RORgamma inh inconclusive and TDP1 cell CPT 23µM*.
O=C(c1coc(=O)c(Br)c1)N1CCOCC1 was read as 12-LOX inh 470%, DT40 TDP1 no CPT 5.2µM*, Gal4-VP16 FLuc -6%, ELG1 repair inh 25%, RORgamma inh -7% and TDP1 cell CPT 5.2µM*.
COc1ccccc1N1CCN(C(=O)c2oc3ccc(Br)cc3c2C)CC1 was read as 12-LOX inh -15%, DT40 TDP1 no CPT 7.3µM*, Gal4-VP16 FLuc -9%, ELG1 repair inh inconclusive, RORgamma inh 0% and TDP1 cell CPT 2.9µM*.
For NC(=O)[C@@H]1CC2(CC(c3cccc(NC(=O)COc4ccc(Cl)cc4)c3)=NO2)CN1C(=O)COc1ccc(Cl)cc1 (some centres undefined) the results were 12-LOX inh -29%, DT40 TDP1 no CPT 12µM*, Gal4-VP16 FLuc -12%, ELG1 repair inh inconclusive, RORgamma inh 38% and TDP1 cell CPT inconclusive.
For CCn1c(SCC(=O)Nc2ncc(C(F)(F)F)cc2Cl)nnc1-c1cccc(C)c1 the results were 12-LOX inh -16%, DT40 TDP1 no CPT -5%, Gal4-VP16 FLuc inconclusive, ELG1 repair inh 0%, RORgamma inh 10µM* and TDP1 cell CPT -2%.

Screens deposited in PubChem BioAssay by National Center for Advancing Translational Sciences (NCATS).
